For one assay, the system named is PIK3C2G. The settings on record: concentration: 1 μM, replicates: in singlicate; n = 1.
Turning to `c1ccc(Oc2ccc(Nc3ccnc4cc(-c5ccc(CN6CCCCC6)o5)ccc34)cc2)nc1` [GW567143], the “%Inh” value was 0%.

In the case of `CN(c1ccc(F)c(NC(=O)c2cccc(OC(C)(C)C#N)c2Cl)c1)c1ccc2nc(NC(=O)C3CC3)sc2n1`, the “%Inh” value was 30%.

For the molecule `CCOc1nccc(-c2c(-c3ccc(F)cc3)ncn2C2CCNCC2)n1` [SB-249175], the “%Inh” value is 1%.

For `CN(C)CCNS(=O)(=O)c1ccc(-c2ccnc3[nH]ccc23)cc1` [GSK977620], the “%Inh” value worked out at 0%.

Take `CC(C)(C)c1ccc(C(=O)Nc2cn3cc(-n4ccnc4)ccc3n2)cc1`: the “%Inh” value worked out at 32%.

As for `Cn1cc(-c2ccc3c(c2)CCN3C(=O)Cc2cc(F)cc(F)c2F)c2c(N)ncnc21` [GSK2634140], the “%Inh” value was found to be 0%.

For `O=C(Nc1n[nH]c2nc(-c3ccccc3)ccc12)C1CC1` [SB-708999], the “%Inh” value was 9%.

Take `O=C(Nc1n[nH]c2nc(-c3cccc(O)c3)ccc12)C1CC1` [SB-711805]: the “%Inh” value was 16%.

On to `CN(C)CCOc1ccc(-c2cc(-c3ccc(Cl)c(O)c3)c(-c3ccncc3)[nH]2)cc1.Cl.Cl` [SB-684387], for which the “%Inh” value is listed as 30%.

Turning to `Cc1cc(-c2c(-c3ccc(F)cc3)ncn2CCCN2CCOCC2)nc(N)n1` [SB-222517], the “%Inh” value amounted to 20%.

As to `CC(C)NCC(Cc1ccccc1)NC(=O)c1cc(Br)c(-c2ccnc3[nH]ccc23)s1.Cl.Cl` (centres unmarked) [GSK1383281], the “%Inh” value came to 0%.

Turning to `CNc1nccc(-c2ccc3c(N)n[nH]c3c2)n1` [GSK2206003], the “%Inh” value is given as 1%.

Regarding `O=C(Nc1n[nH]c2nc(-c3ccccc3O)ccc12)C1CC1` [SB-711880], the “%Inh” value is recorded as 0%.

As for `O=C1NC(=O)C(c2ccccc2Cl)=C1Nc1cccc(Cl)c1` [SB-342409], the “%Inh” value was found to be 0%.

As to `Cc1nn2c(=O)cc(N3CCO[C@H](C)C3)nc2n1Cc1cccc(Cl)c1Cl` [GSK2373693], the “%Inh” value stood at 89%.

As to `CCNc1nccc(-c2c(-c3ccc(F)cc3)ncn2C2CCN(C)CC2)n1`, the “%Inh” value was determined as 26%.

On to `COC(=O)Nc1nc2ccc(Oc3ccc(CC(=O)Nc4cc(C(F)(F)F)ccc4F)cc3)cc2[nH]1` [GW680903], for which the “%Inh” value came to 0%.

With `N#Cc1cnc2cc(-c3cnc(CNCCN4CCOCC4)s3)ccc2c1Nc1ccc(Oc2ccccc2)cc1` [GW664114], the “%Inh” value was determined as 0%.

Turning to `COc1cccc(C2=C(Nc3cccc(O)c3)C(=O)NC2=O)c1` [SB-390771], the “%Inh” value came to 0%.

Turning to `O=C(Nc1n[nH]c2cc(-c3cccs3)ccc12)C1CC1` [SB-731284], the “%Inh” value came to 1%.

In the case of `Cc1ccc(O)cc1Nc1ccnc2ccc(C(C)(C)C)cc12` [GW856805], the “%Inh” value was determined as 39%.

As to `Nc1cccc(-c2ccc3c(N)n[nH]c3c2)c1` [GSK2193613], the “%Inh” value came out at 0%.

Turning to `Fc1cc(Cl)ccc1Nc1ccnc2cc(-c3ccc(CN4CCOCC4)o3)ccc12` [GW560109], the “%Inh” value is 0%.

In the case of `Nc1ncc(-c2ccc3nccc(-c4ccncc4)c3c2)cc1S(=O)(=O)N1CCCCC1` [GSK1693850], the “%Inh” value amounted to 99.8%.

As for `Nc1ncnc2scc(-c3ccc(NC(=O)Cc4cc(F)ccc4F)cc3)c12.O=C(O)C(F)(F)F` [SB-731254-M], the “%Inh” value is 13%.

A further assay concerns PIK3CA. Particulars: concentration: 1 μM, replicates: in singlicate; n = 1.
As to `Cl.Cl.NC(CNC(=O)c1cc(Br)c(-c2ccnc3[nH]ccc23)s1)c1ccccc1` (centres unmarked) [GSK1322949], the “%Inh” value stood at 1%.

For `Cl.Cl.NCC(NC(=O)c1cc(-c2cccnc2)c(-c2ccnc3[nH]ccc23)s1)c1ccccc1` (centres unmarked) [GSK1323434], the “%Inh” value is 0%.

Consider `CC(C)c1nc(-c2ccc(F)c(NS(=O)(=O)c3c(F)cccc3F)c2)c(-c2ccnc(Nc3ccc(N4CCOCC4)nc3)n2)s1` [GSK1804250], for which the “%Inh” value was 0%.

Regarding `CC(=O)Nc1cn2nc(Oc3cccc(NC(=O)c4cccc(C(F)(F)F)c4)c3)ccc2n1`, the “%Inh” value worked out at 0%.

Regarding `COc1cc(Nc2nccc(N3CCC(NS(=O)(=O)c4ccc(NC(C)=O)cc4)CC3)n2)cc(OC)c1OC` [GSK1379825], the “%Inh” value worked out at 0%.

As for `Cn1cc(-c2cnc(N)c3c(-c4ccc5c(c4)CCN5C(=O)Cc4ccccc4)csc23)cn1` [GSK2593074], the “%Inh” value is 8%.

As to `Cc1ccc(NC(=O)c2ccnc(N3CCCCC3)c2)cc1-c1ccc(C(=O)NCC2CC2)cc1` [GW775610], the “%Inh” value is on record as 0%.

`CCn1cnc2c(NCc3ccccc3)ncnc21` [SKF-96418]: the “%Inh” value is reported as 0%.

As for `Cc1ccc(NC(=O)c2cccc(N3CCCCC3)c2)cc1-c1ccc(C(=O)NCC2CC2)cc1` [GSK1917008], the “%Inh” value came out at 1%.

With `COc1ccc(NC(=O)c2ccoc2)cc1-c1ccc(C(=O)NCC2CC2)cc1` [GW810437], the “%Inh” value is listed as 9%.

Take `COc1cccc(CC(=O)N2CCc3cc(-c4cn(C)c5ncnc(N)c45)ccc32)c1` [GSK2608899]: the “%Inh” value is given as 6%.

Regarding `CN1CCN(Cc2ccc(NC(=O)Nc3ccc(N(C)c4ccnc(Nc5ccc(CS(C)(=O)=O)cc5)n4)cc3)cc2)CC1.Cl` [GW827654], the “%Inh” value is 0%.

Take `c1ccc(Oc2ccc(Nc3ccnc4cc(-c5ccc(CN6CCCCC6)o5)ccc34)cc2)nc1` [GW567143]: the “%Inh” value was determined as 0%.

Turning to `CN(c1ccc(F)c(NC(=O)c2cccc(OC(C)(C)C#N)c2Cl)c1)c1ccc2nc(NC(=O)C3CC3)sc2n1`, the “%Inh” value is given as 0%.

Consider `CCOc1nccc(-c2c(-c3ccc(F)cc3)ncn2C2CCNCC2)n1` [SB-249175], for which the “%Inh” value came to 9%.

With `CN(C)CCNS(=O)(=O)c1ccc(-c2ccnc3[nH]ccc23)cc1` [GSK977620], the “%Inh” value stood at 0%.

Consider `CC(C)(C)c1ccc(C(=O)Nc2cn3cc(-n4ccnc4)ccc3n2)cc1`, for which the “%Inh” value stood at 0%.

For the molecule `Cn1cc(-c2ccc3c(c2)CCN3C(=O)Cc2cc(F)cc(F)c2F)c2c(N)ncnc21` [GSK2634140], the “%Inh” value is 0%.

For `O=C(Nc1n[nH]c2nc(-c3ccccc3)ccc12)C1CC1` [SB-708999], the “%Inh” value was 11%.

In the case of `O=C(Nc1n[nH]c2nc(-c3cccc(O)c3)ccc12)C1CC1` [SB-711805], the “%Inh” value was 0%.

Regarding `CN(C)CCOc1ccc(-c2cc(-c3ccc(Cl)c(O)c3)c(-c3ccncc3)[nH]2)cc1.Cl.Cl` [SB-684387], the “%Inh” value is listed as 9%.

Take `Cc1cc(-c2c(-c3ccc(F)cc3)ncn2CCCN2CCOCC2)nc(N)n1` [SB-222517]: the “%Inh” value was determined as 23%.

Regarding `CC(C)NCC(Cc1ccccc1)NC(=O)c1cc(Br)c(-c2ccnc3[nH]ccc23)s1.Cl.Cl` (centres unmarked) [GSK1383281], the “%Inh” value is listed as 0%.

With `CNc1nccc(-c2ccc3c(N)n[nH]c3c2)n1` [GSK2206003], the “%Inh” value is reported as 0%.

In the case of `O=C(Nc1n[nH]c2nc(-c3ccccc3O)ccc12)C1CC1` [SB-711880], the “%Inh” value worked out at 0%.

Take `O=C1NC(=O)C(c2ccccc2Cl)=C1Nc1cccc(Cl)c1` [SB-342409]: the “%Inh” value was 0%.

Turning to `Cc1nn2c(=O)cc(N3CCO[C@H](C)C3)nc2n1Cc1cccc(Cl)c1Cl` [GSK2373693], the “%Inh” value came to 23%.

As to `CCNc1nccc(-c2c(-c3ccc(F)cc3)ncn2C2CCN(C)CC2)n1`, the “%Inh” value is 0%.

`COC(=O)Nc1nc2ccc(Oc3ccc(CC(=O)Nc4cc(C(F)(F)F)ccc4F)cc3)cc2[nH]1` [GW680903]: the “%Inh” value is reported as 0%.

Take `N#Cc1cnc2cc(-c3cnc(CNCCN4CCOCC4)s3)ccc2c1Nc1ccc(Oc2ccccc2)cc1` [GW664114]: the “%Inh” value came to 0%.

Regarding `COc1cccc(C2=C(Nc3cccc(O)c3)C(=O)NC2=O)c1` [SB-390771], the “%Inh” value is reported as 0%.

`O=C(Nc1n[nH]c2cc(-c3cccs3)ccc12)C1CC1` [SB-731284]: the “%Inh” value is recorded as 3%.

Take `Cc1ccc(O)cc1Nc1ccnc2ccc(C(C)(C)C)cc12` [GW856805]: the “%Inh” value is listed as 13%.

`Nc1cccc(-c2ccc3c(N)n[nH]c3c2)c1` [GSK2193613]: the “%Inh” value is 0%.

As for `Fc1cc(Cl)ccc1Nc1ccnc2cc(-c3ccc(CN4CCOCC4)o3)ccc12` [GW560109], the “%Inh” value came to 0%.

For `Nc1ncc(-c2ccc3nccc(-c4ccncc4)c3c2)cc1S(=O)(=O)N1CCCCC1` [GSK1693850], the “%Inh” value worked out at 100%.

On to `Nc1ncnc2scc(-c3ccc(NC(=O)Cc4cc(F)ccc4F)cc3)c12.O=C(O)C(F)(F)F` [SB-731254-M], for which the “%Inh” value amounted to 0%.

The values above are taken from article PMC5540273 (PLoS ONE, 2017).
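Note: KINOMEscan kinase panel screen.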
